Inconclusive results are not listed. Activity calls are given as the source filed them. Unless noted, calls follow the shape of the dose curve; as a rule, active = well fitted curve in the direction sought with a large enough effect in the repeat runs; inconclusive = weak or mixed curves; inactive = no such curve, though single readings can be large; an effect the other way counts as inactive or inconclusive.
Experiments:
[1] = qHTS assay to identify small molecule antagonists of the glucocorticoid receptor (GR) signaling pathway - cell viability counter screen (AID 720693); also: nearly all actives have a fitted effect of over 55% in size
[2] = qHTS assay for identifying genotoxic compounds that show differential cytotoxicity against isogenic chicken DT40 cell lines with known DNA damage response pathways - wild type cell line (AID 743012); also: nearly all actives have a fitted effect of over 60% in size
How it was run: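 Endpoint: CellTiter-Glo luminescence, 30 min RT. Cells: wild type DT40, 300/well. Exposure: compounds in DMSO, 40 h, 37 C/5% CO2, after ~0.5 h pre-incubation.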

[3] = qHTS assay for identifying genotoxic compounds that show differential cytotoxicity against isogenic chicken DT40 cell lines with known DNA damage response pathways - Rev3 mutant cell line (AID 743014); also: nearly all actives have a fitted effect of over 55% in size
[4] = qHTS assay for identifying genotoxic compounds that show differential cytotoxicity against isogenic chicken DT40 cell lines with known DNA damage response pathways - Rad54/Ku70 mutant cell line (AID 743015); also: nearly all actives have a fitted effect of over 60% in size
[5] = qHTS assay to identify small molecule antagonists of the androgen receptor (AR) signaling pathway - cell viability counter screen (AID 743033; also: nearly all actives have a fitted effect of over 45% in size)
[6] = molecular target: Androgen receptor (Homo sapiens) (UniProt P10275); assay: qHTS assay to identify small molecule antagonists of the androgen receptor (AR) signaling pathway (AID 743035; active = well fitted inhibition curve with a large enough effect in the signal ratio in the repeat runs, not every such curve was filed as active; the % refers to the signal ratio)
Androgen receptor (Homo sapiens), sequence (P10275 whole entry, looked up): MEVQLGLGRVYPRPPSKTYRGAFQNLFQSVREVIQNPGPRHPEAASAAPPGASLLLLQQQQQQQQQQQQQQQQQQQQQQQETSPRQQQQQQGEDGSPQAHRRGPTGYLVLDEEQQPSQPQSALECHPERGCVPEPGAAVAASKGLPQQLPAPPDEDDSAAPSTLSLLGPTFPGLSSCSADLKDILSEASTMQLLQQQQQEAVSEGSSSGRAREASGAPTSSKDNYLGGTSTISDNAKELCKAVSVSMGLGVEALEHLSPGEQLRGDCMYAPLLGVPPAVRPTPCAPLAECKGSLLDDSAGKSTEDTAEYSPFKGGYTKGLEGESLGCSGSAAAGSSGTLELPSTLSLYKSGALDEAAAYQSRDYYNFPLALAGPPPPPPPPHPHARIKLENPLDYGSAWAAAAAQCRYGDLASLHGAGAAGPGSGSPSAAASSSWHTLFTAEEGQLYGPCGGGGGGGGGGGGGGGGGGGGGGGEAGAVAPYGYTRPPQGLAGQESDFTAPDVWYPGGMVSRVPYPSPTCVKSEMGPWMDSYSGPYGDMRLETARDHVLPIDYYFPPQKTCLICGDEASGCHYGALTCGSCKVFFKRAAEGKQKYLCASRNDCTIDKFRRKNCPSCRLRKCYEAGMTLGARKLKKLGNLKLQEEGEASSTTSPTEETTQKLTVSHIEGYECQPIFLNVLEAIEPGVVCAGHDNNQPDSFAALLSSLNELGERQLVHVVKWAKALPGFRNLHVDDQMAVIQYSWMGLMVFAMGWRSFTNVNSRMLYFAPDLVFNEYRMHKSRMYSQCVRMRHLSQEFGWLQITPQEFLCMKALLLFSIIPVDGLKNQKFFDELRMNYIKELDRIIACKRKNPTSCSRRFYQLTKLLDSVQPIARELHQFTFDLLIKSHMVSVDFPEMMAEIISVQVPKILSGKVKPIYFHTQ
How it was run: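 R1881 agonist challenge of a HEK293 UAS-beta-lactamase AR reporter line in the presence of compound (16 h, 37C); signal taken as FRET fluorescence after 2 h with LiveBLAzer B/G substrate at room temperature.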

[7] = molecular target: Androgen receptor (Homo sapiens) (UniProt P10275); assay: qHTS assay to identify small molecule antagonists of the androgen receptor (AR) signaling pathway using the MDA cell line (AID 743042; also: nearly all actives have a fitted effect of over 55% in size)
How it was run: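 Antagonist mode: compounds plus R1881 agonist added to MDA-kb2 AR-luc cells, incubated 16 h at 37C. Luciferase reporter luminescence quantified, with multiplexed CellTiter-Fluor readout for cell viability.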

[8] = qHTS assay to identify small molecule antagonists of the androgen receptor (AR) signaling pathway using the MDA cell line - cell viability counter screen (AID 743041; also: nearly all actives have a fitted effect of over 45% in size)
How it was run: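 Viability read by CellTiter-Fluor fluorescence in the same wells as the antagonist screen, added after 15.5 h of a 16 h, 37C exposure. Human breast carcinoma MDA-kb2 AR-luc cells, compounds co-dosed with agonist R1881.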

[9] = qHTS assay to identify small molecule antagonists of the thyroid receptor (TR) signaling pathway - cell viability counter screen (AID 743064); also: nearly all actives have a fitted effect of over 50% in size
How it was run: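 Counter screen for cytotoxicity: compound plus T3 (1 nM final) on GH3.TRE-Luc cells, 23.5 h at 37 °C, then fluorescence viability readout with CellTiter-Fluor.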

Measured: Potency

Cc1ccc(C(=O)O)cc1[N+](=O)[O-]
not listed: [8] | [9]
inactive: all other assays above

OC[C@@H](O)C(O)[C@@H](O)CO (some centres not stated)
not listed: [6] | [7] | [9]
inactive: all other assays above

CC1=C(O)C(=O)C(C)O1 (configuration not stated)
not listed: [6] | [7] | [9]
inactive: all other assays above

COC(=O)c1cc(Cl)cc(Cl)c1
inactive: all assays above

Cc1cc(-c2ccccc2)nnc1NCCN1CCOCC1
inactive: [1] | [2] | [3] | [4] | [5]

CCO
not listed: [9]
inactive: all other assays above

COC(=O)c1cccc(Cl)c1
not listed: [6] | [7]
inactive: all other assays above

O=C(O)[C@H](O)c1ccccc1
not listed: [6] | [7]
inactive: all other assays above

CC1=C(C(=O)O)N2C(=O)[C@@H](NC(=O)[C@H](N)C3=CCC=CC3)[C@H]2SC1
not listed: [6] | [7]
inactive: all other assays above

N#Cc1ccccc1O
not listed: [6] | [7]
inactive: all other assays above

Cc1ccc(C(C)NC(=O)[C@@H](NC(=O)OC(C)C)C(C)C)cc1 (some centres not stated)
not listed: [6] | [7]
inactive: all other assays above

CC/C(C)=N\O[Si](C)(O/N=C(\C)CC)O/N=C(\C)CC
not listed: [6] | [7]
inactive: all other assays above

CCn1cc(C(=O)O)c(=O)c2cnc(N3CCCC3)nc21
not listed: [6] | [7]
inactive: all other assays above

C=CCCCC
not listed: [6] | [7]
inactive: all other assays above

C=CC(=O)CCCCC
not listed: [6] | [7]
inactive: all other assays above

COC(=O)/C=C\C(=O)O
not listed: [6] | [7]
inactive: all other assays above

CCCCCCCCCCCCCCCCCCOCCO
not listed: [6] | [7]
inactive: all other assays above

C/C(CC(C)C)=N\O
not listed: [6] | [7]
inactive: all other assays above

CC1(C)Oc2ccc(C#N)cc2[C@@H](N2CCCC2=O)[C@@H]1O
not listed: [6] | [7]
inactive: all other assays above

CC1(C)O[C@H]2CC(=O)OC[C@]23[C@H]2CC[C@@]4(C)[C@H](c5ccoc5)OC(=O)[C@H]5O[C@]54[C@]2(C)C(=O)C[C@@H]13
not listed: [6] | [7]
inactive: all other assays above

CCCCCCCCCCOC(C)=O
not listed: [6] | [7]
inactive: all other assays above

COP(=O)(O)OP(=O)(O)OC
not listed: [6] | [7]
inactive: all other assays above

CCC[C@@H]1C[C@@H](C(=O)N[C@@H]([C@H]2O[C@H](SC)[C@H](O)[C@@H](O)[C@H]2O)[C@@H](C)O)N(C)C1
not listed: [6] | [7]
inactive: all other assays above

CC(CO)(CO)CO
not listed: [6] | [7]
inactive: all other assays above

COc1c2occc2c(OC)c2c(=O)cc(C)oc12
not listed: [6] | [7]
inactive: all other assays above

C[C@H]1[C@@H](c2ccccc2)NC(=O)N1C
not listed: [6] | [7]
inactive: all other assays above

CN(C)CC/C=C1/c2ccccc2COc2ccc(CC(=O)O)cc21
not listed: [6] | [7]
inactive: all other assays above

[O]=[Mo](=[O])=[O]
not listed: [6] | [7]
inactive: all other assays above

O=C1CCC(=O)N1Cl
not listed: [6] | [7]
inactive: all other assays above

— PubChem BioAssay (Tox21)
